# Bioassay records: PubChem BioAssay, National Center for Advancing Translational Sciences (NCATS)
# B2AR arrestin ag – agonists recruiting beta-arrestin to human beta2-adrenergic receptor | P07550 | HTLA Tango cells, beta-arrestin recruitment, luciferase luminescence, 18 h | Potency, µM (highest dose often 46.1 µM), hits mostly activators | 44,000 tested, under 10 active
#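 Tango cell line, 1% FBS DMEM; cpd titration up to 46 microM; 18 hr, 37 degrees C, 5% CO2. Luciferin/ATP substrate mix added, 15 min RT, luminescence. %Activity, CRC fitting, curve-class categorization.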
# TSG101-PTAP inh – inhibitors of HIV-1 PTAP binding to human TSG101, validation. Potency, µM (titrated, usually from 115 µM), most hits filed as inhibitors. 44,000 tested, under 10 active. AID 1347069. Fluorescence polarization, FITC-PTAP peptide/Tsg101, 20 min. Q99816
# Target sequence (Q99816 whole entry, looked up): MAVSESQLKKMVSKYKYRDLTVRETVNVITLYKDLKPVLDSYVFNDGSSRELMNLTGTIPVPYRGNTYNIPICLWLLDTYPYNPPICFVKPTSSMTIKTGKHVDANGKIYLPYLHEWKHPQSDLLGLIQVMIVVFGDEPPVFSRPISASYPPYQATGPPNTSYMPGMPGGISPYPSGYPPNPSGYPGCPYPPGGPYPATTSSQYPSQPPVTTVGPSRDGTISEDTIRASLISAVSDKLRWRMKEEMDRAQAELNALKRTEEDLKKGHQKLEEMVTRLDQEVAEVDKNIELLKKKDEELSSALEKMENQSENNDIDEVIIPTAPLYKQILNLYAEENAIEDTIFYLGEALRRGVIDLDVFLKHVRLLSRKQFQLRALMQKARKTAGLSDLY
#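 Compounds pinned into 10 uM Tsg101 binding domain, then 50 nM FITC-PTAP peptide added in pH 7.5 HEPES buffer; FP read after 20 min, room temperature. Total S+P intensity flags fluorescent compounds; active cut-off <25 µM, efficacy <60%.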
# HTT-AS act – activators of huntingtin-antisense promoter activity | HEK293 HTT-AS promoter firefly luciferase reporter, 24 h; response scale: percent change from vehicle, -100% = no light | Potency, µM (highest dose often 57.5 µM), actives largely listed as activators | 48,000 tested, 0.24% active | AID 1508624; further: nearly all actives have a fitted effect of over 55% in size
#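 Quantitative HTS used concentration series of up to 57.5 uM final on HEK293 luciferase reporter cells, 24 h at 37 degrees C. Readout was Dual-Glo firefly luminescence.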
# DRV1 agonist – activates human resolvin D1 receptor GPR32; activation, % at 76.9 µM; 48,000 tested, 2.5% active; CHO-K1 GPR32 beta-arrestin PathHunter luminescence, 90 min; zero percent set by DMSO-only wells; O75388; AID 1346428;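 active means activation of at least 60% and not above a set upper limit, about 1 call in 100 departs from these limits; inconclusive means activation of 40% to 60%, or above that upper limit; inactive means activation under 40%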
#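 PathHunter beta-arrestin recruitment in CHO-K1 cells stably expressing ProLink-tagged GPR32. Cells were exposed to compound for 90 min at 37 C, then chemiluminescence was read after 1 h detection at ambient temperature; DMSO served as basal control.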
# HTT promoter inh – inhibitors of huntingtin promoter activity | HEK293 HTT promoter firefly luciferase reporter, 24 h | 48,000 tested, 0.93% active | Potency, µM (top dose mostly 57.5 µM), actives largely listed as inhibitors; further: nearly all actives have a fitted effect of over 50% in size
#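 HEK293 Fluc reporter, 2,500 cells/well, 24 h pre-culture; cpds up to 57.5 uM final, 24 h 37 degrees C; Dual-Glo, 10 min RT; normalized vehicle = 0%, zero RLU = -100%.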
# GALK inh – inhibitors of human galactokinase (GALK); P51570; recombinant GALK, Kinase-Glo ATP luminescence, 1 h; Potency, µM (highest dose often 57.5 µM), actives largely listed as inhibitors; 44,000 tested, under 10 active
#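 Luminescent ATP-depletion readout (Kinase-Glo Plus, 10 min) after 1 h RT reaction of 5 nM GALK, 35 uM ATP, 100 uM galactose, pH 8.0 HEPES buffer. Decreased kinase activity scored as inhibition.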
# Numbers stand for hits; i = inactive; ? = inconclusive; nt = no result given. Compounds with a hit are over-represented: about 3.6% of the library has one in this group of screens. Unless noted, the call rests on the fitted dose curve; in most records, active means well fitted curve in the direction sought with a large enough effect; inconclusive means small, poorly fitted or top-dose-only effect, or another doubt; inactive means no such curve, though single readings can be large; an effect the other way counts as inactive or inconclusive.
SMILES,B2AR arrestin ag,TSG101-PTAP inh,HTT-AS act,DRV1 agonist,HTT promoter inh,GALK inh
O=C(Nc1nnc(S(=O)(=O)N2CCCC2)s1)c1ccc(F)cc1,i,i,i,64,i,i
CN1CCN(c2ncc(-c3cc(Cl)cc(Cl)c3Cl)c(N)n2)CC1,nt,nt,i,nt,?,nt
O=S(=O)(NCc1ccc(Cl)cc1)c1ccc2[nH]c3c(c2c1)CCCC3,i,i,i,77,i,i
CCCCN(CCCC)CCCNC(=O)Cn1cc2c(n1)-c1c(oc(C(=O)N3CCCC3)c1C)CC2,?,i,i,i,i,i
COc1ccc(-c2nc3ccccc3o2)cc1NC(=O)COc1ccc(C)c(C)c1,i,i,?,i,i,i
CCN1CCc2nc3sc(C(=O)Nc4cccc(Cl)c4C)c(N)c3cc2C1,i,i,i,121,i,i
CCn1cc(-c2ccnc3[nH]c(-c4cccc(CN(C)C)c4)cc23)c(-c2ccc(NC(=O)N(C)C)cc2)n1,nt,nt,i,nt,?,nt
COc1ccc(NC(=O)c2c(NCc3ccc(OC)c(OC)c3OC)sc3c2CCC3)c(OC)c1,i,i,i,i,i,i
Cc1cccc(N2CCN(C(=O)CCCn3c(=O)[nH]c4ccsc4c3=O)CC2)c1C,i,i,i,i,i,i
CCn1c(=O)cc(SCC(=O)NCCc2ccc(Cl)cc2)c2ccccc21,i,i,i,?,i,i
COc1ccc(OCC(=O)Nc2cc(-c3nc4ccccc4o3)ccc2Cl)cc1,i,i,10µM,i,i,i
COc1cc(OC)cc(-c2cc3nc(C)c(CCC(=O)NCc4ccccc4)c(C)n3n2)c1,i,i,i,i,2µM,i
Cc1cc(Nc2cc(N3CCN(C)CC3)nc(C=Cc3ccccc3)n2)n[nH]1,nt,nt,i,nt,?,nt
CC(C)(C)NCC(O)COc1ccccc1OCC1CCCO1 (stereo not given),nt,nt,i,i,i,nt
COc1ccc(NCc2cccn2-c2nnc(N3CCCCC3)s2)cc1OC,i,i,i,83.8,7.94µM,i
COc1cc(C2CC(=O)N(Cc3ccc(F)cc3)c3ccccc3S2)cc(OC)c1OC (stereo not given),i,i,i,i,14.1µM,i
COc1cccc2sc(NC(=O)c3ccc(S(=O)(=O)N4CCC(C)CC4)cc3)nc12,i,i,i,i,28µM,i
Cc1nc2ccccc2c(=O)n1-c1ccc(NC(=O)c2ccccc2[N+](=O)[O-])cc1,i,i,i,67.9,i,i
Cc1ccc(NC(=O)c2sc3nc4c(cc3c2N)CN(Cc2ccccc2)CC4)cc1,i,i,i,116,i,i
CN(C)c1ccc2cc(C(=O)N[C@@H](CCCN=C(N)CCl)C(=O)NCc3ccccc3)ccc2c1,nt,nt,i,nt,i,nt
NC(=O)Nc1cc(-c2ccc(CN3CCOCC3)cc2)sc1C(N)=O,nt,nt,22µM,nt,i,nt
Cn1c(=O)c2sccc2n2c(CCCC(=O)Nc3ccc(Oc4ccc(Cl)cc4)cc3)nnc12,i,i,i,i,40µM,i
CCOc1ccc(S(=O)(=O)N(C(=O)c2ccncc2)c2ccc3oc(C)c(C(=O)OC)c3c2)cc1,i,i,i,i,2µM,i
O=C(O)CCCC[P+](c1ccccc1)(c1ccccc1)c1ccccc1,nt,nt,i,i,i,nt
CCOC(=O)N1CCc2c(sc(NCc3ccc(OC)c(OC)c3OC)c2C(=O)Nc2ccc(OC)cc2OC)C1,i,i,i,85.5,?,i
SMILES,B2AR arrestin ag,TSG101-PTAP inh,HTT-AS act,DRV1 agonist,HTT promoter inh,GALK inh
Cc1ccc(CN2CCc3nc(Nc4ccc5c(c4)OCCO5)ncc3C2)cc1,i,i,i,i,i,i
COc1cccc2sc(N3CCN(C(=O)CCS(=O)(=O)c4ccc(F)cc4)CC3)nc12,i,i,i,?,22.4µM,i
O=C(NCc1ccco1)c1c[nH]c2ccc(S(=O)(=O)Nc3ccc(F)cc3F)cc2c1=O,i,i,i,62.8,i,i
CC1CCN(S(=O)(=O)c2nnc(NC(=O)c3cccc(Br)c3)s2)CC1,i,i,i,73,?,i
CC(C)(C)c1ccc(C(=O)NNc2ncnc3c2cnn3-c2ccc(Cl)cc2)cc1,i,i,i,i,?,i
O=C(Nc1onc2c1CCCC2)c1ccccc1,i,i,?,i,i,i
O=C(CCCCn1c(=O)[nH]c2ccsc2c1=O)N1CCN(c2cccc(Cl)c2)CC1,i,i,i,72,?,i
COc1ccc(C2CC(=O)N(Cc3ccc(F)cc3)c3ccccc3S2)cc1OC (stereo not given),i,i,i,i,i,i
CCC1CN(C(=O)N2CCC(C(=O)N3CCN(c4cc(C)ccc4C)CC3)CC2)c2ccccc2O1 (stereo not given),i,i,i,i,?,i
Cc1cc(NC(=O)c2cc(Cl)ccc2Cl)ccc1-c1cc2ccccc2oc1=O,i,i,i,i,10µM,i
NC(=O)CSc1nc2ccc(NC(=O)COc3ccccc3Cl)cc2s1,i,i,i,90.3,i,i
Cc1ccccc1OCC(=O)Nc1ccc2nc(SCC(N)=O)sc2c1,i,i,?,?,i,i
CC(=O)Nc1ccc2nc(SCCOc3ccccc3Cl)sc2c1,i,i,i,69.4,i,i
COC(=O)CSCc1nc(-c2ccc(C(=O)OC)cc2)oc1C,i,i,i,i,2µM,i
Cc1ccc(S(=O)(=O)CCC(=O)N2CCN(c3nc4c(C)c(Cl)ccc4s3)CC2)cc1,i,i,i,i,i,i
COc1cc(CN2CCc3nc(Nc4ccc5c(c4)OCCO5)ncc3C2)cc(OC)c1OC,i,i,?,97,i,i
CCCc1cc(=O)[nH]c(Nc2cc(Cl)cc(Cl)c2)n1,i,i,nt,98.5,nt,i
Cc1ccc(OCC(=O)Nc2ccc(Cl)c(-c3nc4ncccc4o3)c2)cc1C,i,i,i,i,i,i
COc1ccc(-c2nc3ccccc3o2)cc1NC(=O)c1cccnc1,i,i,i,86.1,i,i
CCOC(=O)N1CCc2c(sc(NCc3cccs3)c2C(=O)Nc2ccc(OC)cc2OC)C1,i,i,i,i,7.94µM,i
Cc1ccc(Cl)cc1N1CCN(CCNC(=O)Nc2ccc(Cl)cc2)CC1,i,i,?,84.1,i,i
COc1cc2c(cc1-c1c(C)noc1C)ncc1[nH]c(=O)n([C@H](C)c3ccccn3)c12,nt,nt,i,nt,i,nt
CCN(Cc1ccccc1)c1ncnc2c1cnn2-c1ccc(F)cc1,i,i,?,i,i,i
CCOc1ccc(NC(=O)Nc2cc3c(cc2N2CCCCC2)n(C)c(=O)n3C)cc1,i,i,i,107.0,?,i
